# Test results reported in PubChem BioAssay (NCATS).
# Inconclusive results are not listed. Entries that show only a call come without a potency. Calls of active or inactive are those of the source. Calls follow the shape of the dose curve; as a rule, active = well fitted curve in the direction sought with a large enough effect; inconclusive = small, poorly fitted or top-dose-only effect, or another doubt; inactive = no such curve, though single readings can be large; an effect the other way counts as inactive or inconclusive.
# What was measured:
# [1] = molecular target: Aldehyde dehydrogenase, mitochondrial (Homo sapiens) (UniProt P05091); experiment: qHTS for Inhibitors of the Aldehyde Dehydrogenase Family (ALDH2) Primary screen (AID 2061308); conditions: ALDH2 enzyme inhibition qHTS, 1536-well; series mostly up to 56 µM; also: nearly all actives have a fitted effect of over 55% in size
# [2] = molecular target: Retinaldehyde dehydrogenase 3 (Homo sapiens) (UniProt P47895); experiment: qHTS for Inhibitors of the Aldehyde Dehydrogenase Family (ALDH1A3) Primary screen (AID 2061315); conditions: ALDH inhibition qHTS; series mostly up to 56 µM
Compound,Potency [1],Potency [2]
Cc1cccc(C(=O)NC2CCN(C#N)CC2)c1,inactive,inactive
O=[S+]([O-])(c1ccc(N2CCOCC2)nc1)N1CCN([S+](=O)([O-])c2c(F)cccc2F)CC1,inactive,inactive
Cc1ccc(S(=O)(=O)Nc2cnccc2C(=O)Nc2nc(-c3cccc(F)c3)cs2)cc1,inactive,inactive
Cc1nc(NCCO)c2nc(-c3ccccc3)n(CCCN(C)C)c2n1,inactive,inactive
N#Cc1nonc1-c1ccccc1,inactive,inactive
COc1cccc(C2c3c(ncn(Cc4cccs4)c3=N)Oc3ccc4ccccc4c32)c1 (stereo not given),inactive,inactive
Cc1ccc(N2C(=O)c3ccccc3C2=O)c(C)c1,inactive,inactive
Cc1ccnc(NC(=S)NC2CN(c3cccc(C(F)(F)F)c3)C2)c1,inactive,inactive
O=C1CCCC2=C1C(c1[nH]ncc1Cl)NC(=NCc1ccoc1)N2 (stereo not given),inactive,inactive
CC(C)C(OC(=O)CNC(=O)c1ccccc1)C(=O)Nc1cc(C(F)(F)F)ccc1Cl (stereo not given),inactive,inactive
CCOC(=O)c1ccc(-c2ccc3ncnc(N(C)Cc4sccc4C)c3c2)o1,inactive,inactive
CC(C)(C)N[S+](=O)([O-])c1cccc(-c2nnc(SCC(=O)Nc3ccc(C(=O)O)cc3)n2-c2ccccc2)c1,inactive,inactive
O=C(NCCCCN1CCN(c2cccc(Cl)c2Cl)CC1)c1cc2ccccc2s1,inactive,inactive
O=C(Nc1ccc(Cl)c(Cl)c1)Nc1nc(-c2ccncc2)cs1,inactive,inactive
NC(=O)c1c(-c2ccccc2)no[n+]1[O-],inactive,inactive
CCN(CC)CCCC(C)n1c(-c2ccccc2)nc2c(NCCOC)nc(C)nc21 (stereo not given),inactive,inactive
Cc1ccccc1S(=O)(=O)N1CCN(S(=O)(=O)c2ccc3c(c2)OCCO3)CC1,inactive,inactive
O=C(O)c1ccc(S(=O)(=O)N[C@H](Cc2c[nH]c3ccccc23)C(=O)O)cc1,inactive,inactive
CCOc1ccc(CCNC(=O)c2cc3sccc3n2Cc2cccc(C)c2)cc1OCC,inactive,inactive
Cc1ccc(Cn2ncc3c4sc(C)cc4n(C)c3c2=O)c(C)c1,inactive,inactive
CC(=O)c1ccc(N2CCN(S(=O)(=O)c3ccc(N4CCCC4=O)cc3)CC2)cc1,inactive,inactive
Cc1ccccc1S(=O)(=O)N1CCc2cc(-c3nc(NC(=O)Cc4ccc5c(c4)OCO5)sc3C)ccc21,inactive,inactive
COc1ccc(-c2nc3ccccc3c(=O)n2Cc2ccccc2)cc1COc1ccc(NC(C)=O)cc1,inactive,inactive
NC(=O)c1ccc(-c2noc(-c3cccc(Cl)c3)n2)cc1,inactive,inactive
O=C(CSc1nnc(-c2cccc(S(=O)(=O)N3CCCC3)c2)n1-c1ccccc1)Nc1ccc(Cl)cc1,inactive,inactive

Compound,Potency [1],Potency [2]
Cc1ccc(NS(=O)(=O)c2ccc3[nH]c(=O)[nH]c3c2)cc1C,inactive,inactive
Cc1nc(CCN(C)c2ncnc3ccc(-c4ccc5c(c4)OCO5)cc23)cs1,inactive,inactive
NC(=O)C1CCN(c2ncc(Br)cn2)CC1,inactive,inactive
CCCn1c(C)nc2c(N(CCOC)CCOC)nc(C)nc21,inactive,inactive
COc1ccc(OC)c(C2=Nn3c(nnc3-c3ccccc3OC)SC2)c1,inactive,inactive
O=C(Nc1ccc(Cl)c(C(F)(F)F)c1)Nc1nnc(-c2ccncc2)s1,inactive,inactive
Fc1ccc(Nc2nc(-c3ccncc3Cl)nc3ccccc23)cc1F,inactive,inactive
O=C(O)c1ccc(O)c2ncccc12,inactive,inactive
COc1ccc(-c2csc(NC(=O)c3ccccc3NS(=O)(=O)c3ccc(C)cc3)n2)cc1,inactive,inactive
O=c1c2ccccc2nc2sc(Nc3cccc(Cl)c3)nn12,inactive,inactive
Cc1ccc(-c2cc(C(=O)O)c3cccc(C)c3n2)cc1C,inactive,inactive
O=C1CCc2cc(S(=O)(=O)Nc3cccc(F)c3)ccc2N1,inactive,inactive
CN(C)c1ccc(C2N=C(Nc3nc4ccccc4o3)NC3=C2C(=O)CCC3)cc1 (stereo not given),inactive,inactive
Cc1cc(-c2nnc3n2CCCCCC3)c(C)n1-c1ccccc1,inactive,inactive
O=C(OCC#CCSc1nnc(-c2cccc3ccccc23)o1)c1ccc(Cl)c(C(F)(F)F)c1,inactive,inactive
O=C(CCc1ccccc1)Nc1cccc([S+](=O)([O-])Nc2ccccc2F)c1,inactive,inactive
CCOC(=O)C1CCN(C(=O)C(C)(C)NC(=O)Nc2ccc3ccccc3c2)CC1,inactive,inactive
Cc1ccc(OCCn2c(CCNC(=O)c3ccc4cc[nH]c4c3)nc3ccccc32)cc1,inactive,inactive
CC(C)(C)c1ccc(-c2csc(N3CCC(C(N)=O)CC3)n2)cc1,inactive,inactive
COc1cc(O)c(C(CC(=O)N2CCC[C@@H](C)C2)c2ccc3c(c2)OCO3)c(OC)c1 (stereo not given in full),inactive,inactive
O=C1CCCC2=C1C(c1ccc(Cl)cc1)N=C(Nc1nc3ccccc3o1)N2 (stereo not given),inactive,inactive
O=C(NC(c1ccco1)c1cc(Cl)c2cccnc2c1O)c1ccsc1 (stereo not given),inactive,inactive
CN(C)c1cccc(-c2ccnc(N3CCC(C(N)=O)CC3)n2)c1,inactive,inactive
O=C1c2ccccc2C(=O)N1Cc1ccncc1,inactive,inactive
CC(=O)Nc1sc2c(c1-c1ccc3c(c1)CCO3)CCNC2,inactive,inactive
